Results: PubChem BioAssay AID1159580 (chemical genetic matrix, 2015)
About 2,000 (36%) of roughly 5,500 compounds were called active. Another 18% or so got no clear call; they are omitted. Rule as the data show it: active = normalized growth mostly below about 0.91 (no sharp cut-off); inconclusive = no clear call, values can overlap the other calls; inactive = mostly above about 0.92. This is one part of the list.

Experiment: chemical genetic growth profiling, strain panel (AID 1159580);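 also: tested at 20 µM; growth read once vehicle control cultures reached saturation at 30 °C; 1 = growth at the plate median or of vehicle wells; lower values mean less growth of the strain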
Conditions: S. cerevisiae deletion strains, growth OD

Measured: normalized growth

COC(=O)[C@@H]1OC(=O)C2OC23[C@@]1(C)CCC1[C@@]2(C)CCC(=O)C(C)(C)C2C[C@@H](OC(C)=O)[C@]13C (stereo not given in full)
inactive: locus YAL021C, strain ccr4, stronger effect = lower value 1.01 | locus YAL026C, strain drs2, stronger effect = lower value 1.01 | locus YAL030W, strain snc1, stronger effect = lower value 1.01 | locus YBL061C, strain skt5, stronger effect = lower value 1.01 | locus YBR009C, strain hhf1, stronger effect = lower value 1.01 | locus YBR021W, strain FUR4, stronger effect = lower value 1.03 | locus YBR023C, strain chs3, stronger effect = lower value 1.01 | locus YBR171W, strain sec66, stronger effect = lower value 1.02 | locus YBR229C, strain ROT2, stronger effect = lower value 1.01 | locus YBR231C, strain swc5, stronger effect = lower value 1.01 | locus YBR279W, strain paf1, stronger effect = lower value 1.02 | locus YCL011C, strain gbp2, stronger effect = lower value 1.01 | locus YCL016C, strain dcc1, stronger effect = lower value 1.02 | locus YCL029C, strain bik1, stronger effect = lower value 1.04 | locus YCL061C, strain MRC1, stronger effect = lower value 1.01 | locus YCL069W, strain vba3, stronger effect = lower value 1.01 | locus YCR088W, strain abp1, stronger effect = lower value 1.02 | locus YDL005C, strain med2, stronger effect = lower value 1.02 | locus YDL035C, strain GPR1, stronger effect = lower value 1.05 | locus YDL040C, strain nat1, stronger effect = lower value 1.02 | locus YDL074C, strain BRE1, stronger effect = lower value 1.14 | locus YDL101C, strain DUN1, stronger effect = lower value 1.04 | locus YDL185W, strain tfp1, stronger effect = lower value 1.01 | locus YDL192W, strain arf1, stronger effect = lower value 1.02 | locus YDR001C, strain nth1, stronger effect = lower value 1.01 | locus YDR069C, strain doa4, stronger effect = lower value 1.02 | locus YDR101C, strain arx1, stronger effect = lower value 1.01 | locus YDR137W, strain rgp1, stronger effect = lower value 1.01 | locus YDR159W, strain sac3, stronger effect = lower value 1.01 | locus YDR162C, strain NBP2, stronger effect = lower value 1.04 | locus YDR195W, strain ref2 0.999 | locus YDR297W, strain sur2, stronger effect = lower value 1.01 | locus YDR318W, strain mcm21, stronger effect = lower value 1.02 | locus YDR334W, strain swr1, stronger effect = lower value 1.02 | locus YDR335W, strain msn5, stronger effect = lower value 1.02 | locus YDR388W, stronger effect = lower value 1.01 | locus YDR392W, strain spt3, stronger effect = lower value 1.01 | locus YDR502C, strain sam2, stronger effect = lower value 1.01 | locus YEL003W, strain gim4, stronger effect = lower value 1.02 | locus YEL037C, strain rad23, stronger effect = lower value 1.02 | locus YEL061C, strain CIN8 (second series), stronger effect = lower value 1.03 | locus YER015W, strain faa2, stronger effect = lower value 1.02 | locus YER016W, strain bim1, stronger effect = lower value 1.02 | locus YER110C, stronger effect = lower value 0.992 | locus YER111C, strain swi4, stronger effect = lower value 1.01 | locus YER155C, strain BEM2 (second series), stronger effect = lower value 1.03 | locus YER155C, strain BEM2, stronger effect = lower value 1 | locus YER167W, strain BCK2, stronger effect = lower value 1.01 | locus YFR010W, strain ubp6, stronger effect = lower value 1.01 | locus YGL078C, strain dbp3, stronger effect = lower value 1 | locus YGL086W, strain mad1, stronger effect = lower value 1.02 | locus YGL167C, strain pmr1, stronger effect = lower value 1.02 | locus YGL173C, strain kem1, stronger effect = lower value 1.01 | locus YGL227W, strain vid30, stronger effect = lower value 1.02 | locus YGL240W, strain doc1, stronger effect = lower value 1.02 | locus YGL248W, strain PDE1, stronger effect = lower value 1.05 | locus YGL253W, strain hxk2, stronger effect = lower value 1.01 | locus YGR078C, strain PAC10, stronger effect = lower value 1.05 | locus YGR135W, strain pre9, stronger effect = lower value 1.05 | locus YGR252W, strain gcn5, stronger effect = lower value 1.08 | locus YHR013C, strain ard1, stronger effect = lower value 1.02 | locus YHR027C, strain rpn1, stronger effect = lower value 1.02 | locus YHR079C, strain IRE1 (second series), stronger effect = lower value 0.995 | locus YHR094C, strain hxt1, stronger effect = lower value 0.992 | locus YHR129C, strain ARP1, stronger effect = lower value 1.03 | locus YHR142W, strain chs7, stronger effect = lower value 1.03 | locus YHR200W, strain rpn10, stronger effect = lower value 1.02 | locus YIL066C, strain RNR3, stronger effect = lower value 1.02 | locus YIL073C, strain SPO22, stronger effect = lower value 1.1 | locus YIL125W, strain kgd1, stronger effect = lower value 1.01 | locus YIR030C, strain dcg1, stronger effect = lower value 0.991 | locus YJL092W, strain hpr5, stronger effect = lower value 1.01 | locus YJL095W, strain BCK1 (second series), stronger effect = lower value 1.01 | locus YJL095W, strain BCK1, stronger effect = lower value 1.1 | locus YJL115W, strain asf1, stronger effect = lower value 1 | locus YJL129C, strain trk1, stronger effect = lower value 1.03 | locus YJL134W, strain LCB3, stronger effect = lower value 1.01 | locus YJL154C, strain vps35, stronger effect = lower value 1.03 | locus YJL164C, strain tpk1, stronger effect = lower value 1.03 | locus YJL166W, strain qcr8, stronger effect = lower value 1.01 | locus YJL168C, strain set2, stronger effect = lower value 1.01 | locus YJL187C, strain SWE1 (second series), stronger effect = lower value 1.03 | locus YJL187C, strain SWE1, stronger effect = lower value 1.02 | locus YJR043C, strain POL32, stronger effect = lower value 1.09 | locus YKL009W, strain mrt4, stronger effect = lower value 1 | locus YKL068W, stronger effect = lower value 1.01 | locus YKL085W, strain MDH1 (second series), stronger effect = lower value 0.994 | locus YKL085W, strain MDH1, stronger effect = lower value 0.994 | locus YKL160W, strain elf1, stronger effect = lower value 1.02 | locus YKL190W, strain CNB1, stronger effect = lower value 1.02 | locus YKR001C, strain vps1, stronger effect = lower value 1.06 | locus YKR026C, strain gcn3, stronger effect = lower value 1.02 | locus YKR091W, strain srl3, stronger effect = lower value 1.02 | locus YLL001W, strain dnm1, stronger effect = lower value 1.01 | locus YLL026W, stronger effect = lower value 1.02 | locus YLL041C, strain sdh2, stronger effect = lower value 1.01 | locus YLR027C, strain aat2, stronger effect = lower value 1.03 | locus YLR039C, strain RIC1, stronger effect = lower value 1.13 | locus YLR058C, strain SHM2, stronger effect = lower value 1.04 | locus YLR102C, strain apc9, stronger effect = lower value 0.99 | locus YLR221C, strain rsa3, stronger effect = lower value 1.01 | locus YLR258W, strain gsy2, stronger effect = lower value 1.01 | locus YLR262C, strain YPT6 (second series), stronger effect = lower value 1.03 | locus YLR268W, strain sec22, stronger effect = lower value 1.04 | locus YLR320W, strain mms22, stronger effect = lower value 1.02 | locus YLR330W, strain CHS5, stronger effect = lower value 1.01 | locus YLR342W, strain FKS1 (second series), stronger effect = lower value 1.03 | locus YLR342W, strain FKS1, stronger effect = lower value 1.02 | locus YLR357W, strain rsc2, stronger effect = lower value 1 | locus YLR370C, strain arc18, stronger effect = lower value 1.01 | locus YLR371W, strain rom2, stronger effect = lower value 1.02 | locus YLR384C, strain iki3, stronger effect = lower value 1.04 | locus YLR418C, strain cdc73, stronger effect = lower value 1.06 | locus YML016C, strain PPZ1, stronger effect = lower value 1.01 | locus YML032C, strain rad52, stronger effect = lower value 0.992 | locus YML120C, strain ndi1, stronger effect = lower value 1.02 | locus YML124C, strain tub3, stronger effect = lower value 0.99 | locus YMR058W, strain fet3, stronger effect = lower value 1.01 | locus YMR078C, strain ctf18, stronger effect = lower value 0.998 | locus YMR125W, strain sto1, stronger effect = lower value 1.02 | locus YMR129W, stronger effect = lower value 1.01 | locus YMR205C, strain PFK2, stronger effect = lower value 1.02 | locus YMR223W, strain ubp8, stronger effect = lower value 1.01 | locus YMR231W, strain pep5, stronger effect = lower value 1 | locus YMR307W, strain GAS1, stronger effect = lower value 1.2 | locus YNL067W, strain RPL9B, stronger effect = lower value 1.03 | locus YNL071W, strain lat1, stronger effect = lower value 1.02 | locus YNL153C, strain GIM3, stronger effect = lower value 1.06 | locus YNL209W, strain ssb2, stronger effect = lower value 1.02 | locus YNL233W, strain BNI4, stronger effect = lower value 1.08 | locus YNL248C, strain rpa49, stronger effect = lower value 1.01 | locus YNL250W, strain rad50, stronger effect = lower value 1.01 | locus YNL271C, strain bni1, stronger effect = lower value 0.997 | locus YNL298W, strain CLA4, stronger effect = lower value 1.01 | locus YNL307C, strain MCK1, stronger effect = lower value 0.995 | locus YNL322C, strain KRE1 (second series), stronger effect = lower value 1.02 | locus YNR049C, strain mso1, stronger effect = lower value 1.01 | locus YNR052C, strain pop2, stronger effect = lower value 0.989 | locus YOL012C, strain htz1 1.07 | locus YOL147C, strain pex11, stronger effect = lower value 1 | locus YOR001W, strain rrp6, stronger effect = lower value 1.02 | locus YOR061W, strain CKA2, stronger effect = lower value 1.02 | locus YOR069W, strain VPS5, stronger effect = lower value 1.01 | locus YOR070C, strain gyp1, stronger effect = lower value 1 | locus YOR080W, strain dia2, stronger effect = lower value 1.01 | locus YOR083W, strain WHI5, stronger effect = lower value 1.02 | locus YOR106W, strain vam3, stronger effect = lower value 1.01 | locus YOR136W, strain idh2, stronger effect = lower value 0.993 | locus YOR144C, strain elg1, stronger effect = lower value 0.993 | locus YOR184W, strain ser1, stronger effect = lower value 1.03 | locus YOR265W, strain rbl2, stronger effect = lower value 1.01 | locus YOR270C, strain vph1, stronger effect = lower value 1.05 | locus YOR290C, strain snf2, stronger effect = lower value 1.02 | locus YOR316C, strain cot1, stronger effect = lower value 1 | locus YPL051W, strain arl3, stronger effect = lower value 0.993 | locus YPL055C, strain LGE1, stronger effect = lower value 1.11 | locus YPL078C, strain atp4, stronger effect = lower value 1.01 | locus YPL106C, strain sse1, stronger effect = lower value 1.01 | locus YPL240C, strain hsp82, stronger effect = lower value 1.01 | locus YPL241C, strain CIN2, stronger effect = lower value 1.01 | locus YPR119W, strain clb2, stronger effect = lower value 0.993 | locus YPR141C, strain kar3, stronger effect = lower value 0.994 | locus YPR163C, strain tif3, stronger effect = lower value 1.01 | locus YPR167C, strain met16, stronger effect = lower value 1.01 | strain wtn01, stronger effect = lower value 1.02
